Residual activity data for 2 compounds are collected here from ChEMBL document CHEMBL2218924, “A broad activity screen in support of a chemogenomic map for kinase signalling research and drug discovery” (Biochem J, 2013).

Assay [1] deals with Tyrosine-protein kinase SYK (Homo sapiens) (UniProt P43405). To be noted: at 10 µM.
The target of assay [2] is T1, Serine/threonine-protein kinase TBK1 (Homo sapiens) (UniProt Q9UHD2).
T1 sequence (whole entry): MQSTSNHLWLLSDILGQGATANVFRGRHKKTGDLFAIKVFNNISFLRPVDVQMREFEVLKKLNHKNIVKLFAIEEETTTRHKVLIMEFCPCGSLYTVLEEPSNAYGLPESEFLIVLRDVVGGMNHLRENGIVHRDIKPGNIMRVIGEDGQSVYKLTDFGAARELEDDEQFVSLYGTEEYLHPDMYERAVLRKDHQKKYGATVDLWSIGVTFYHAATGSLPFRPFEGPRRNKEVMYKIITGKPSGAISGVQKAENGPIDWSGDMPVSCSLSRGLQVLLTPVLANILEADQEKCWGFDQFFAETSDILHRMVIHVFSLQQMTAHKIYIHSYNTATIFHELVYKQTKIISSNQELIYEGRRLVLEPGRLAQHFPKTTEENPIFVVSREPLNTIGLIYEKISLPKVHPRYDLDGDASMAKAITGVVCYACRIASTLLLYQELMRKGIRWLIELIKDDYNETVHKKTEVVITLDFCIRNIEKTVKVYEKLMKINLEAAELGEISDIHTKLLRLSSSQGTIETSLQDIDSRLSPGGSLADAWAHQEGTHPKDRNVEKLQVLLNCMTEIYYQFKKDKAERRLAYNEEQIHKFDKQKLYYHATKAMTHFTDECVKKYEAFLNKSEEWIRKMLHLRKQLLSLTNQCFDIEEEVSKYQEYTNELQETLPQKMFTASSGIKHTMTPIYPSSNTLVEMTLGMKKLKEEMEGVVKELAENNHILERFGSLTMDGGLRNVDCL
To be noted: at 1 µM.

The target of assay [3] is T1, Serine/threonine-protein kinase TBK1 (Homo sapiens). To be noted: at 10 µM.
Assay [4] concerns the target T2, TGF-beta receptor type-1 (Homo sapiens) (UniProt P36897).
T2 sequence (whole entry): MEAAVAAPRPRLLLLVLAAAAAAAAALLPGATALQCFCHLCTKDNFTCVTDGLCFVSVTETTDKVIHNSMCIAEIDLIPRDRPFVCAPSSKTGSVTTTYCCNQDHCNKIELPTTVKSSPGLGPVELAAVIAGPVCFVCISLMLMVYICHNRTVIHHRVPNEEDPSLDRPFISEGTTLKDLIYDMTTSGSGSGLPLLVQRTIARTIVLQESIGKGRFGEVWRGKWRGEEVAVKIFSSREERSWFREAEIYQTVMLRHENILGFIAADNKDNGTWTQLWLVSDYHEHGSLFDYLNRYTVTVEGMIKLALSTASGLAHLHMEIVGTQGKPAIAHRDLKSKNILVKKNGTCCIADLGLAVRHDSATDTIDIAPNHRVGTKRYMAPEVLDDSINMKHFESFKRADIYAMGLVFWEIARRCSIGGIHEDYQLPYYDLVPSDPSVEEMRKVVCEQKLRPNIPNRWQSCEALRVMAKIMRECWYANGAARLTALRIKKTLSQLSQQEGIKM
The note with it: at 1 µM.

In assay [5] the target is T3, Inhibitor of nuclear factor kappa-B kinase subunit alpha (Homo sapiens) (UniProt O15111).
T3 sequence (whole entry): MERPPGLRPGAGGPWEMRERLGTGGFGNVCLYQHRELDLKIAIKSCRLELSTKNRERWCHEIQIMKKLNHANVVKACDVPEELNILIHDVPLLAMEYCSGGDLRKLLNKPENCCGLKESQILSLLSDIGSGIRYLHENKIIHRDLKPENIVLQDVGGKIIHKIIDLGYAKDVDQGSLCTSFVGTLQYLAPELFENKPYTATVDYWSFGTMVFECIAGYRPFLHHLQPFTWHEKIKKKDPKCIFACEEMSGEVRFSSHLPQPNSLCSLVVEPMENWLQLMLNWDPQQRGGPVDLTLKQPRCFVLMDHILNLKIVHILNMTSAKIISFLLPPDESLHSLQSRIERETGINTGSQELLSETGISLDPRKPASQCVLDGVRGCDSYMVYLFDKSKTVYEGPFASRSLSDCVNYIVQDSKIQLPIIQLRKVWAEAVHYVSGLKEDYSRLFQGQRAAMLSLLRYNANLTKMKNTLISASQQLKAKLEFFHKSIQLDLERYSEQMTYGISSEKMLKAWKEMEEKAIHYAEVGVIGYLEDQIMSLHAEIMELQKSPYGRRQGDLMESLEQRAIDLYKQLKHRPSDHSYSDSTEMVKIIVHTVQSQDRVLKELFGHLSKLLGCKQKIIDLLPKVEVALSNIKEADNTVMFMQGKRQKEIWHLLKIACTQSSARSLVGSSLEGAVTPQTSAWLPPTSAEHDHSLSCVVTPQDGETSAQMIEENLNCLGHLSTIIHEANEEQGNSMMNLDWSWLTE
To be noted: at 1 µM.

The target in assay [6] is T3, Inhibitor of nuclear factor kappa-B kinase subunit alpha (Homo sapiens). The note with it: at 10 µM.
Assay [7] has as its target T4, Mitogen-activated protein kinase kinase kinase 7 (Homo sapiens) (UniProt O43318).
T4 sequence (whole entry): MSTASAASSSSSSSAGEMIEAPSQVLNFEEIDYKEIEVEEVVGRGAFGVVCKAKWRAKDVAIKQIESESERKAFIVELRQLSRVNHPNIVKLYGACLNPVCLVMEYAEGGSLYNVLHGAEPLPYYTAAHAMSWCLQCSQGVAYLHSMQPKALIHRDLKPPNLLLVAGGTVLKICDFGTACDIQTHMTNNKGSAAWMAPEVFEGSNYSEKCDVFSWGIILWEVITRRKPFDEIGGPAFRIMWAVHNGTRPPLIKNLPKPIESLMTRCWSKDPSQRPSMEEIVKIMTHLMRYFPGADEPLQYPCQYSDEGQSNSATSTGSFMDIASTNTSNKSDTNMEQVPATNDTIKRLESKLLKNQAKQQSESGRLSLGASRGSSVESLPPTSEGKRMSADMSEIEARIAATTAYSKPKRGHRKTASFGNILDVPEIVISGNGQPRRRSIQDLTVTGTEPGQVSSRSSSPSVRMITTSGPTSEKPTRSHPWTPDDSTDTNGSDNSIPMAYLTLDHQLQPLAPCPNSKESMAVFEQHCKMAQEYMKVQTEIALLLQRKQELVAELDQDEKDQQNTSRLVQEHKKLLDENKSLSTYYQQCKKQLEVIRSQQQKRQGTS
To be noted: at 1 µM.

The target of assay [8] is T4, Mitogen-activated protein kinase kinase kinase 7 (Homo sapiens). The note with it: at 10 µM.
Assay [9] addresses T5, Serine/threonine-protein kinase TAO2 (Homo sapiens) (UniProt Q9UL54).
T5 sequence (whole entry): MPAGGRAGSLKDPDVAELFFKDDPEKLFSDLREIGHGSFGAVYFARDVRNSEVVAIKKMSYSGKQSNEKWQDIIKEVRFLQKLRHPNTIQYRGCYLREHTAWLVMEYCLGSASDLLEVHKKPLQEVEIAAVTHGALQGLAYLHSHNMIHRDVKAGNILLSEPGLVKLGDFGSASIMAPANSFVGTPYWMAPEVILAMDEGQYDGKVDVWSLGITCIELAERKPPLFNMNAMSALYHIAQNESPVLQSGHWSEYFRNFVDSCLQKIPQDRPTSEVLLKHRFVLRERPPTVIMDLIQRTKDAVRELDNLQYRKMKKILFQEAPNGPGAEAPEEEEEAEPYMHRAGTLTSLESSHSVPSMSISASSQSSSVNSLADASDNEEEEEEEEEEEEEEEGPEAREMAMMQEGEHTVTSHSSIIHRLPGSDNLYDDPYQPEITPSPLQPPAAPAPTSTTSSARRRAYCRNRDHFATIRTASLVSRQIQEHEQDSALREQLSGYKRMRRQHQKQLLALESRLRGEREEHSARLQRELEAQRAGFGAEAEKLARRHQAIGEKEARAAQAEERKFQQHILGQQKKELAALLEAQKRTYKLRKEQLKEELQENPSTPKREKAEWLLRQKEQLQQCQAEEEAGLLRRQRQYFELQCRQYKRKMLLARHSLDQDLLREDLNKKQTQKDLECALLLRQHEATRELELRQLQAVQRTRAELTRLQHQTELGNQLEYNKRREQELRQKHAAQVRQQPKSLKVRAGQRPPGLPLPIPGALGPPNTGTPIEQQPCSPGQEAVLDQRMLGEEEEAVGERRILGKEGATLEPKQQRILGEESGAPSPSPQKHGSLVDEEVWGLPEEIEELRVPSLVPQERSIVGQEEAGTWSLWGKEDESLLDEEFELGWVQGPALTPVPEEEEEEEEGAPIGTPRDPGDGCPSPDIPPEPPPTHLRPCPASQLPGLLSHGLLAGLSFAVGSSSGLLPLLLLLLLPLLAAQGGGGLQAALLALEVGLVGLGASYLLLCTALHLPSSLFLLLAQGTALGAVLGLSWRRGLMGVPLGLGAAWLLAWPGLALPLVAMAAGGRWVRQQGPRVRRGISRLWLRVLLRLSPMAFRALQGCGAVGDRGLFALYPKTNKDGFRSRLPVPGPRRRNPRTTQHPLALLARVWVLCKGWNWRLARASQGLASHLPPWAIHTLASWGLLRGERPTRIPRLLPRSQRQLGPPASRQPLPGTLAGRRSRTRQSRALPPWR
To be noted: at 10 µM.

As for `N#C/C(=C\c1ccc(O)c(O)c1)C(=O)NCc1ccccc1`, the residual activity in [1] was 71%; in assay [2], 82%; in assay [3], 65%; in [4], 81%; in assay [5] it was 104%; in [6] it was 89%.

Regarding `Cc1cc(C)c(/C=C2\C(=O)Nc3ccccc32)[nH]1`, the residual activity is 76% in assay [7]; 71% in assay [8]; 105% in assay [9]; 52% in assay [3]; 73% in assay [6].
